Among the data in PubChem BioAssay AID1611 (NINDS Approved Drug Screening Program, 2009) are fold change values, retold here.

Structures are written as SMILES.

This assay is described as follows: HSE-luciferase reporter activators – cell-based (AID 1611). As to conditions: human cells, HSE-luciferase heat shock reporter; stronger effect = higher value. Background: In a reporter assay the amount or activity of a reporter protein is the signal.
Consider `OCc1ccccc1O[C@@H]1O[C@H](CO)[C@@H](O)[C@H](O)[C@H]1O`, for which the fold change worked out at 1.04.

Take `CO[C@H]1C[C@H](O[C@H]2[C@H](C)[C@@H](OC3O[C@H](C)C[C@H](N(C)C)[C@H]3O)[C@@H](C)C[C@]3(CO3)C(=O)[C@H](C)[C@@H](O)[C@@H](C)[C@@H](C)OC(=O)[C@@H]2C)O[C@@H](C)[C@@H]1O` (some centres undefined): the fold change amounted to 0.75.

Take `CC(Cc1cccc(C(F)(F)F)c1)NCCOC(=O)c1ccccc1` (centres undefined): the fold change is 1.03.

In the case of `Cn1c(=O)c2c(ncn2CC(O)CO)n(C)c1=O` (centres undefined), the fold change came out at 1.13.

Take `CCN(CC)CCOC(=O)C1(C2CCCCC2)CCCCC1`: the fold change worked out at 0.64.

For `CN1CCN(C(c2ccccc2)c2ccc(Cl)cc2)CC1` (centres undefined), the fold change was 1.12.

For `C[n+]1c2cc(N)ccc2cc2ccc(N)cc21`, the fold change turned out to be 1.45.

Take `CC[C@H](C)C(=O)O[C@H]1CCC=C2C=C[C@H](C)C(CCC3C[C@@H](O)CC(=O)O3)[C@H]21` (some centres undefined): the fold change was 1.15.

`NC(=O)NC1NC(=O)NC1=O` (centres undefined): the fold change was 0.91.

Turning to `Cc1c(C(N)=O)cc([N+](=O)[O-])cc1[N+](=O)[O-]`, the fold change amounted to 1.05.

As to `CCCOc1ccc2nc(NC(=O)OC)[nH]c2c1`, the fold change came to 1.26.

Take `CCN(CC)CCNC(=O)c1cc(Cl)c(N)cc1OC`: the fold change was 1.24.

`O=C(Cn1ccnc1[N+](=O)[O-])NCCO`: the fold change was determined as 0.93.

In the case of `COc1cccc(OC)c1C(=O)N[C@@H]1C(=O)N2[C@@H]1SC(C)(C)[C@@H]2C(=O)O`, the fold change was 0.82.

As to `CN=C(NC#N)NCCSCc1nc[nH]c1C`, the fold change was determined as 0.5.

Regarding `Cc1cc(-c2ccccc2)nnc1NCCN1CCOCC1`, the fold change is 0.98.

Take `CCCn1c(=O)c2[nH]c(C3CCCC3)nc2n(CCC)c1=O`: the fold change came to 0.74.

Regarding `CCCCC1(COC(=O)CCC(=O)O)C(=O)N(c2ccccc2)N(c2ccccc2)C1=O`, the fold change stood at 0.82.

On to `O=c1c(O)cc2c(O)oc3c(=O)c(O)cc4c3c2c1CC=4O`, for which the fold change worked out at 1.46.

As for `NC[C@@H]1O[C@H](O[C@@H]2[C@@H](CO)OC(O[C@@H]3[C@@H](O)[C@H](N)C[C@H](N)[C@H]3OC3O[C@H](CN)[C@@H](O)[C@H](O)[C@H]3N)[C@@H]2O)[C@H](N)[C@@H](O)[C@@H]1O` (some centres undefined), the fold change turned out to be 0.96.

Take `CCCCOc1ccc(CC(=O)NO)cc1`: the fold change was 0.79.

Turning to `NNCCc1ccccc1`, the fold change came out at 0.93.

Turning to `CC(=O)N(O)CCCCCNC(=O)CCC(=O)N(O)CCCCCNC(=O)CCC(=O)N(O)CCCCCN`, the fold change was determined as 0.7.

With `OCC(O)CN1CCN(c2ccccc2)CC1` (centres undefined), the fold change was found to be 0.82.

Consider `CC(CN1c2ccccc2Sc2ccccc21)N(C)C` (centres undefined), for which the fold change was determined as 0.91.

For the compound `O=C1CCC(N2C(=O)c3ccccc3C2=O)C(=O)N1` (centres undefined), the fold change was 0.89.

`CC(=O)OCC(=O)[C@@]1(O)CCC2C3CCC4=CC(=O)CC[C@]4(C)C3C(=O)C[C@@]21C` (some centres undefined): the fold change came out at 0.62.

`CC(=O)OCC1=C(C(=O)O)N2C(=O)[C@@H](NC(=O)CSc3ccncc3)[C@H]2SC1`: the fold change was found to be 0.82.

With `O=C(O)c1ccccc1OP(=O)(O)O`, the fold change came out at 1.04.

Regarding `CCn1cc(C(=O)O)c(=O)c2ccc(C)nc21`, the fold change is 0.98.

For the compound `CO[C@@H]1[C@@H](OC(N)=O)[C@@H](O)[C@H](Oc2ccc3c(O)c(NC(=O)c4ccc(O)c(CC=C(C)C)c4)c(=O)oc3c2C)OC1(C)C`, the fold change stood at 1.06.

As to `NNC(=O)c1ccncc1`, the fold change is 0.48.

As to `Cc1cccc(Nc2ccccc2C(=O)O)c1C`, the fold change worked out at 1.2.

For the compound `O=C(O)c1cc2cc(Cc3cccnc3)ccc2o1`, the fold change is 0.83.

As to `C[C@H](CS)C(=O)N1CCC[C@H]1C(=O)O`, the fold change is 0.72.

For the compound `Oc1ccc(Cl)c2cccnc12`, the fold change was found to be 1.15.

As to `CCOc1ccc2c(c1)C(C)=CC(C)(C)N2`, the fold change is 1.18.

As for `CCc1cccc2c3c([nH]c12)C(CC)(CC(=O)O)OCC3` (centres undefined), the fold change was found to be 1.02.

With `Cc1ccc(S(=O)(=O)NC(=O)NN2CCCCCC2)cc1`, the fold change was 0.73.
